Experimental data from PubChem BioAssay.
Activity calls are given as the source filed them. Unless noted, the rule behind the calls is not given here.

How the values were obtained:
[1] = test system: XIP peptide (Xip251-270) binding; assay: small-molecule binders of XIP peptide, primary screen, biochemical, small-molecule microarray, fluorescence 635/667 nm, 0.1 µg/mL protein (AID 1182); settings: fluorescent protein binding, 635 nm, higher = more signal, called active from +8 up or from −8 down
XIP peptide (Xip251-270) = assay: small-molecule binders of XIP peptide, primary screen, biochemical, small-molecule microarray, fluorescence 635/667 nm, 0.5 µg/mL protein (AID 1183); settings: small-molecule microarray binding, fluorescence 635 nm; higher = more signal
[2] = Plasmodium falciparum growth inhibition, primary screen, strain 3D7, DAPI fluorescence, 100 nL (AID 1184);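 note: parasites grown inside human red blood cells in medium with human serum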; settings: P. falciparum 3D7 growth, 3 d, higher = more signal
[3] = molecular target: Homeobox protein Hox-A13 (Mus musculus) (UniProt Q62424); assay: inhibitors of HoxA13-DNA binding, primary screen, biochemical, fluorescence polarization, labeled oligonucleotide (AID 1185); settings: 15 min, higher = more signal, called active from +8 up or from −8 down
[4] = inhibitors of hydroxyurea-induced Chk1 phosphorylation, primary screen, imaging, HeLa, phospho-Chk1 antibody, percent positive cells (AID 1186); settings: hydroxyurea-induced phospho-Chk1 immunofluorescence imaging, higher = more signal
[5] = inhibitors of hydroxyurea-induced Chk1 phosphorylation, primary screen, imaging, HeLa, phospho-Chk1 nuclear intensity (AID 1187); settings: hydroxyurea-induced phospho-Chk1 immunofluorescence imaging, higher = more signal

Sequence of Homeobox protein Hox-A13 (Mus musculus) (Q62424 whole entry, looked up): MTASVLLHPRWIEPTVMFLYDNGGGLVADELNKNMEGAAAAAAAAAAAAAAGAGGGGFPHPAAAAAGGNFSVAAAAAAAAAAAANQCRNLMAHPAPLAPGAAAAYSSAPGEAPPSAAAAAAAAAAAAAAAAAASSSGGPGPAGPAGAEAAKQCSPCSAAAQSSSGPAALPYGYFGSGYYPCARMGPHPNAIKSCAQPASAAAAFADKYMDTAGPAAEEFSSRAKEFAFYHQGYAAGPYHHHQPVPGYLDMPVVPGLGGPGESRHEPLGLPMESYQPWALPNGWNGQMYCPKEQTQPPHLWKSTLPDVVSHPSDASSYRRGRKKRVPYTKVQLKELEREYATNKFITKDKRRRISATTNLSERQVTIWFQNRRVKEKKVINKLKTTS

SMILES	composite z-score [1]	composite z-score (XIP peptide (Xip251-270))	z-score [2]	z-score [3]	z-score [4]	z-score [5]
COc1ccc(CC[C@H](O)c2cccc(OCC(=O)OC(C)(C)C)c2)cc1	0.809 (inactive)	0.662	-1.03	-5.52 (inactive)	-0.0884 (inactive)	0.27 (inactive)
CCN(CC)c1ccc(N2CC=CC34O[C@@H]5C=CCOC(=O)[C@@H]5[C@H]3C(=O)N(CCCO)[C@@H]4C2=O)cc1 (some centres not stated)	0.309 (inactive)	0.306	-1.55	-4.02 (inactive)	-0.232 (inactive)	-0.569 (inactive)
[N-]=[N+]=NCc1ccccc1C[C@]1(C(=O)NCc2ccccc2)N=C(c2ccc(OCCCO)cc2)O[C@H]1c1ccccc1CN=[N+]=[N-]	0.99 (inactive)	0.628	-2.24	4.04 (inactive)	-0.347 (inactive)	0.0031 (inactive)
COc1ccc([Si](C)(C)[C@H]2[C@H](CCO)O[C@@]3(C(=O)N(Cc4ccc(N5CCOC5=O)cc4)c4ccccc43)[C@@H]2C)cc1	0.782 (inactive)	0.666	-2.76	-2.76 (inactive)	-0.73 (inactive)	-0.713 (inactive)
CCCCC(=C=CC[C@H](O)c1ccc(OCCO)cc1)C[C@H](O)c1ccccn1	0.575 (inactive)	0.645	-0.593	-5.18 (inactive)	0.203 (inactive)	0.451 (inactive)
CCOC(=O)C1=CC[C@@H](c2ccccc2Cl)N(S(=O)(=O)c2ccc(C)cc2)[C@H]1c1cccc(OC)c1	0.211 (inactive)	0.246	-0.794	-1.18 (inactive)	0.0932 (inactive)	-0.553 (inactive)
COc1cc(OC)c(C(O)C2C=CC3C(=O)N(c4ccccc4)C(=O)C3N2Nc2ccccc2F)cc1Br (configuration not stated)	0.166 (inactive)	0.758	1.74	-1.47 (inactive)	0.195 (inactive)	-0.0782 (inactive)
CN(C)CCCC[C@@H]1NC(=O)[C@H]2C[C@@H](C(=O)O)[C@@H](c3cccc(OCCO)c3)N2C1=O	0.432 (inactive)	0.288	-0.133	-1.71 (inactive)	-0.791 (inactive)	-0.55 (inactive)
COC(=O)[C@@]1(Cc2ccc(F)cc2)[C@H]2c3cc(C(=O)N(C)C)n(CCN4CCOCC4)c3C[C@H]2CN1C(=O)c1ccccc1	0.673 (inactive)	0.811	-1.45	-6.83 (inactive)	-0.366 (inactive)	-0.245 (inactive)
CC[C@H](C)C(=O)O[C@H]1CC[C@]2(C)C3=C(CCC2C1(C)C)[C@]1(C)CC[C@H]([C@H](C)CCCC(C)C)[C@@]1(C)CC3 (some centres not stated)	0.146 (inactive)	-0.273	0.231	-1.34 (inactive)	-0.719 (inactive)	-0.829 (inactive)
CC(=O)c1ccc(C(O)C2C=CC3C(=O)N(C)C(=O)C3N2NC(=O)OC(C)(C)C)cc1 (configuration not stated)	2.44 (inactive)	0.763	-0.29	-1.11 (inactive)	0.976 (inactive)	0.688 (inactive)
CCOC(=O)C1=CC[C@@H](c2ccc(F)cc2)N(S(=O)(=O)c2ccc(C)cc2)[C@H]1c1ccc([N+](=O)[O-])cc1	0.1 (inactive)	0.559	-1.8	0.532 (inactive)	0.355 (inactive)	0.593 (inactive)
NCCCC[C@@H]1NC(=O)[C@H]2C[C@@H](C(=O)O)[C@@H](c3cccc(OCCO)c3)N2C1=O	0.505 (inactive)	0.86	-0.0736	6.28 (inactive)	0.0547 (inactive)	-0.62 (inactive)
C=CCOC(=O)[C@H]1[C@@H]2C(=O)O[C@@H](c3ccccc3)[C@@H](c3ccccc3)N2[C@@H](c2ccc(OCCOC(=O)[C@H]3C[C@H]4C(=O)NCC(=O)N4[C@H]3c3ccc(O)cc3)cc2)[C@]12C(=O)Nc1ccc(I)cc12	-0.256 (inactive)	0.7	-1.83	2.46 (inactive)	-1.06 (inactive)	-1.08 (inactive)
CN(C)CCCC[C@@H]1NC(=O)[C@@H]2C[C@H](C(=O)NCCCCCCNC(=O)CS)[C@H](c3cccc(OCCO)c3)N2C1=O	0.602 (inactive)	0.667	-0.391	-2.01 (inactive)	0.134 (inactive)	-0.332 (inactive)
CCCCC(=C=CC[C@@H](O)c1cccc(OCCO)c1)CCO	-0.0509 (inactive)	0.106	-0.0161	-2.25 (inactive)	-0.875 (inactive)	-0.341 (inactive)
CC(C)(C)OC(=O)CC[C@]1(C(N)=O)N=C(c2ccc(OCCCO)cc2)O[C@H]1c1ccccc1CN=[N+]=[N-]	-0.226 (inactive)	0.819	-0.176	-4.12 (inactive)	-0.198 (inactive)	0.0796 (inactive)
